Rows were chosen to be rich in hits. Some 7.9% of all compounds tested hit in one or more screens of this group.
SW480 rereplic = induces DNA re-replication in SW480 colon adenocarcinoma cells | Potency, µM (titrated, usually from 46.1 µM), hits mostly activators | AID 624297 | 340,000 tested, 1.8% active | SW480 DNA re-replication, Hoechst DNA content imaging, 48 h; note: nearly all actives have a fitted effect of over 55% in size
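DNA re-replication was detected as more nuclei of elevated Hoechst intensity after 48 hr exposure to compound (23 nL pinned per well of 250 cells).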
KB-3-1 tox = KB-3-1 parental cell cytotoxicity | Potency, µM (series often up to 46.1 µM), most hits filed as cytotoxic | KB-3-1 viability, CellTiter-Glo ATP luminescence, 72 h | AID 1347075 | 400,000 tested, 1.4% active; note: nearly all actives have a fitted effect of over 60% in size
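KB-3-1 parental drug-naive adenocarcinoma cells in DMEM/10% FBS, incubated 72 h at 37 C with pin-transferred compounds across a concentration series. Viability by CellTiter-Glo luminescence; concentration-response curves fitted after normalization.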
MCF10A rereplic = induces DNA re-replication in MCF 10a normal breast cells; MCF 10A DNA re-replication, Hoechst nuclear intensity, 48 h; Potency, µM (highest dose often 46.1 µM), most hits filed as activators; 350,000 tested, 2.9% active; note: nearly all actives have a fitted effect of over 50% in size
HT1080 IDH1KD tx = toxicity to HT-1080 IDH1 knockdown cells (counter line); HT-1080 IDH1 knockdown viability, ATP luminescence, 48 h; Potency, µM (doses to about 46.1 µM), most hits filed as cytotoxic; 360,000 tested, 2% active; AID 686971
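% activity derives from luminescence (CellTiter-Glo), normalised to DMSO and no-cell wells. HT-1080-IDH1KD cells, 750/well, had 48 h compound exposure at 37 °C.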
HT1080NT lethal = kills 2HG-producing HT-1080-NT fibrosarcoma cells; HT-1080-NT fibrosarcoma viability, CellTiter-Glo ATP luminescence, 48 h; AID 686970; Potency, µM (series often up to 46.1 µM), most hits filed as cytotoxic; 360,000 tested, 1.6% active;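 note: NT is the 2HG producing partner of a matched IDH1 knockdown line; nearly all actives have a fitted effect of over 55% in size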
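750 cells/well, RPMI + 5% FBS; 2 h settle, compound pin-transfer, 48 h at 37 degrees C. CellTiter-Glo 10 min RT, luminescence. Normalized to DMSO and media-only wells.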
KB-V1 MDR tox = KB-V1 MDR subline cytotoxicity; KB-V1 MDR cells viability, CellTiter-Glo, 72 h; Potency, µM (highest dose often 46.1 µM), hits mostly cytotoxic; 400,000 tested, 3.4% active; AID 1347076; note: nearly all actives have a fitted effect of over 60% in size
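Readout: CellTiter-Glo luminescence, 10 min after addition. Cells: KB-V1 MDR subline, 72 h at 37 degrees C with compound. Analysis: corrected, normalized data fitted to concentration-effect curves.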
Numbers stand for hits; i = inactive; ? = inconclusive; nt = no result given; ! = a repeat was not active. Calls come from the whole dose curve; as a rule, active = well fitted curve in the direction sought with a large enough effect; inconclusive = small, poorly fitted or top-dose-only effect, or another doubt; inactive = no such curve, though single readings can be large; an effect the other way counts as inactive or inconclusive.

SMILES	SW480 rereplic	KB-3-1 tox	MCF10A rereplic	HT1080 IDH1KD tx	HT1080NT lethal	KB-V1 MDR tox
COc1ccc(C)cc1NC(=O)c1nn(-c2ccccc2)cc1OC	i	?	23.1µM	14.6µM	14.6µM	?
Cc1cccc(CN(C)CCc2ccccn2)c1	i	i	i	i	i	i
COc1nc(-c2ccccc2)cc(-c2ccc(OC)c(OC)c2)n1	?	i	?	?	i	8.2µM
Cc1nc2ccccc2c(=O)n1Cc1ccco1	i	i	i	i	i	i
CC(C)C[C@@H](NC(=O)[C@@H](Cc1ccccc1)NC(=O)c1cnccn1)B(O)O	0.0042µM	nt	i	nt	nt	nt
CCOc1ccc(OCC)c(NC(=O)c2nnn(CC(=O)Nc3cc(C)cc(C)c3)c2N)c1	?	i	18µM	21µM	?	i
COc1cccc(-c2cc(C(F)(F)F)n3ncc(S(=O)(=O)c4ccccc4)c3n2)c1	8.2µM	i	7.3µM	i	i	i
CCOC(=O)C1(C)CCCN1C(=O)c1snnc1C (configuration not stated)	nt	i	nt	i	i	i
Cc1ccc(Cl)c(Nc2ccccc2C(=O)O)c1Cl	i	i	27µM!	?	?	i
NC(=O)c1ccc(NC(=O)CSc2nnc(-c3cccnc3)n2Cc2ccco2)cc1	?	i	?	i	i	i
O=C(CSc1nc(-c2ccccc2)c(-c2ccccc2)o1)Nc1nncs1	i	i	?	i	i	i
CC(C)(C)c1ccc(OCc2ccc(C(=O)Nc3cccnc3)o2)cc1	?	?	23µM	?	?	?
Nc1nonc1C(=O)NCCNC(=O)c1ccccc1F	i	i	i	i	i	?
CCN(CC)CCn1c(=N)n(CCOc2ccccc2)c2ccccc21	11µM	?	i	10µM	11µM	i
COc1cc(/C=C2\NC(=O)NC2=O)cc(Br)c1OC	i	?	i	i	i	5.8µM
Cc1nn(CC(=O)NCc2cccc(Br)c2)c(=O)c2c1sc1ccccc12	nt	i	nt	nt	nt	i
Cc1c(C(=O)Nc2ccc(Cc3ccncc3)cc2)cccc1[N+](=O)[O-]	i	i	i	?	?	i
COc1ccc2c(CNCc3cccs3)c(C(=O)O)n(Cc3ccc(F)cc3)c2c1	nt	16µM	nt	nt	nt	i
CC1CCCCN1S(=O)(=O)c1ccc(NC(=O)c2cccs2)cc1 (configuration not stated)	i	i	21µM	i	?	?
COc1ccccc1S(=O)(=O)N(C)C[C@@H]1OCc2cnnn2CCCC(=O)N([C@@H](C)CO)C[C@@H]1C	nt	i	nt	i	i	i
O=C(CSc1nc2ccccc2c(=O)n1Cc1ccccc1)Nc1ccc(Br)cc1C(=O)O	i	i	23µM	i	i	i
Cc1cc(C)c(S(=O)(=O)N2CCN(C(=O)CCOc3ccccc3C)CC2)c(C)c1	i	?	i	i	i	5.17µM
CCOC(=O)C1CCN(CC(=O)N2CCCc3c2c(=O)oc2ccc(OCc4ccccc4)cc32)CC1	nt	i	nt	nt	nt	i
CCn1c(=O)c(C(=O)NNC(=O)c2ccccc2F)c(O)c2ccccc21	?	15µM	?	i	?	10µM
CCc1oc2ccccc2c1C(=O)c1cc(I)c(O)c(I)c1	i	nt	3.76µM	nt	nt	nt
SMILES	SW480 rereplic	KB-3-1 tox	MCF10A rereplic	HT1080 IDH1KD tx	HT1080NT lethal	KB-V1 MDR tox
Cc1cc(C(=O)CSc2nc3ccccc3c(=O)n2C)c(C)n1Cc1ccc2c(c1)OCO2	i	?	i	5.8µM	i	?
O=C(NC(=S)Nc1ccc(F)cc1)c1ccc2c(c1)OCCO2	i	13µM	i	i	i	i
O=[N+]([O-])c1ccccc1S(=O)(=O)Nc1cccc(-c2ccc3nncn3n2)c1	i	i	i	i	i	i
COc1ccc2c(c1)OC(=O)CC2c1cc(OC)c(OC)c(OC)c1 (configuration not stated)	?	?	?	15µM	?	i
COc1cc(C2C(C#N)=C(N)Oc3cc4c(cc32)OCO4)cc(OC)c1OC (configuration not stated)	?	0.0052µM	?	0.0291µM	0.0366µM	0.231µM
CCOC(=O)c1[nH]c(CSc2nnc(-c3ccc(OC)cc3)o2)c(C(=O)OCC)c1C	i	i	16.4µM	i	i	?
Cc1ccnc(SCc2ccc(C(=O)O)cc2)n1	i	i	i	i	i	i
Cc1nc2cc(OC3(C)CCN(Cc4ccc(OC(F)(F)F)cc4)C3)ccc2s1 (configuration not stated)	nt	i	nt	?	?	i
O=C(Cc1c(F)cccc1Cl)Nc1ccon1	i	i	i	i	i	i
N#CCCn1cc(CNCc2cccnc2)c(-c2ccccc2)n1	nt	i	nt	nt	nt	i
Cc1cccc(NC(=O)CCNS(=O)(=O)c2cccc3nonc23)c1C	i	i	i	i	i	i
CCOCCCNC(=O)c1c(NC(=O)c2cc(=O)c3cc(C)c(C)cc3o2)sc2c1CCC2	nt	i	nt	nt	nt	i
COc1ccc(CCNC(=O)C2CCN(C(=O)c3ccc(F)cc3)CC2)cc1	?	i	0.651µM	i	i	i
CCc1cc2c(=O)[nH]c(N3CCCC3)nc2s1	?	i	i	i	i	i
Cc1[nH]n(-c2ccccc2)c(=O)c1/C=N/NC(=O)COc1ccccc1[N+](=O)[O-]	13µM	?	?	?	?	?
COc1cc(OC)cc(C(=O)NCC(=O)Nc2ccc(-c3ccccc3)cc2)c1	8.2µM	?	4.61µM	5.8µM	2.91µM	i
CC(=O)Nc1ccc2nc(NC(=O)c3ccc([N+](=O)[O-])o3)sc2c1	3.26µM	9.2µM	0.651µM	5.17µM	?	16.4µM
C[C@H](NC(=O)c1ccccc1)C(=O)N1CCN(Cc2ccc3c(c2)OCO3)CC1	i	i	?	i	i	i
CCOc1ccccc1Oc1c(C)oc2cc(OC(=O)N3CCOCC3)ccc2c1=O	i	i	i	i	i	23µM
COc1ccc(C(=O)N2CCN(c3ccc([N+](=O)[O-])c(NCCc4ccc(OC)c(OC)c4)c3)CC2)cc1	i	?	i	?	1.2µM	?
Cc1cccc(C(=O)NCC(=O)NCC2COc3ccccc3O2)c1 (configuration not stated)	i	i	i	i	i	i
COc1ccc(-c2sc3cc(OC)ccc3c2-c2ccc(OCCN3CCOCC3)cc2)cc1	?	i	3.7µM	i	?	i
COc1ccccc1NC(=O)COc1ccc(Br)cc1CNCCCN1CCOCC1	?	i	?	i	i	i
Cc1nn(Cc2c(Cl)cccc2Cl)c(C)c1NC(=O)c1cc(C(C)C)on1	i	?	?	23µM	?	?
Cc1cc(-c2cc(NC=O)c3ncc(-c4cccc(C(=O)NCCN(C)C)c4)n3c2)cc(C)c1O	nt	i	nt	26µM	26µM	i
COc1ccc(-n2nc(C(=O)NCC(=O)Nc3cccc(Cl)c3)c3ccccc3c2=O)cc1	i	i	i	i	i	i
O=C1C2C3C=CC(C3=C(c3ccccc3)c3ccccc3)C2C(=O)N1Cc1ccccc1 (configuration not stated)	?	?	?	?	i	23µM
